GalR3 antagonist – human GalR3 antagonism; HEK293 GalR3-CNG cAMP membrane potential fluorescence; galR3 body fused to GalR1 C-terminus; AID 651719; inhibition, % at 3 µM; actives 0.44% (n = 360,000); O60755;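 active means inhibition above the screen-wide average plus 3 SD, cut at about 13% in these data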;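 further: forskolin and galanin both at EC90 stimulate the cells; cAMP rise reported by CNG channel membrane potential dye signal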
Target sequence (O60755 1-299 limits assumed): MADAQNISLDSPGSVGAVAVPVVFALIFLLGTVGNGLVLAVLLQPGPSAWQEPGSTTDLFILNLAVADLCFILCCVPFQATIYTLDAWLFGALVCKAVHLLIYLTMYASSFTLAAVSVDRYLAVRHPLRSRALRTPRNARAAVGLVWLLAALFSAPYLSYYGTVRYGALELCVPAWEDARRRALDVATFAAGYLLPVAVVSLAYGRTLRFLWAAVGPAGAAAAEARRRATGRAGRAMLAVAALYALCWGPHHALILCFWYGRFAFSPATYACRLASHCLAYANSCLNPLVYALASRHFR
Hsp70 act – Hsp70 transcriptional activation, primary screen | actives 0.04% (n = 200,000) | activation, % at 10 µM | HeLa Hsp70 promoter luciferase reporter, luminescence; scaled: vehicle 0, proteasome-inhibitor control 100%;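 active means activation above the mean across all tested compounds plus 3 SD, cutoff set per campaign, cut at about 5.5% in these data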
GAA850 FXN act – increases GAA850 frataxin promoter reporter activity; HEK293 lucGAA850 FXN promoter luciferase reporter, 24 h; percent of 10 µM SAHA response; activation, % at 6 µM; actives 0.56% (n = 360,000);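 active means activation above the average of all compounds screened plus 3 SD, cutoff fixed separately per campaign, cut at about 7.5% in these data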
HIF act – HIF pathway transcriptional activation | AID 1910 | actives 0.32% (n = 300,000) | U2OS HRE-luciferase reporter, luminescence; normalized: DMSO 0%, desferrioxamine 100% | activation, % at 7.5 µM (by protocol);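 active means mean activation of at least 10% of the iron chelator positive control signal, with at least half of replicates also reaching 10%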
SMARCA2 act – SMARCA2 function activation, primary screen; MG213 cells, MMTV-luciferase reporter, dexamethasone, overnight; activation, % at 9.1 µM; actives 1% (n = 370,000); AID 652017; in the data active means activation above about 7.8%
SMARCA2 act conf – SMARCA2 activation, confirmation screen; shares compounds with SMARCA2 act; MG213 cells, MMTV-luciferase with dexamethasone, luminescence, overnight; MG213 cells expressing E1A, Rb sequestered; DMSO wells 0%, reference activator 100%; activation, % at 9.1 µM; actives 30% (n = 3,500);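 active means activation above its plate's cutoff, the mean activation of tested wells plus 3 SD, cut at about 7.9% in these data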
GAL4-VP16 Luc – counter-screen for SMARCA2 activators: GAL4-VP16 luciferase reporter activation. shares compounds with SMARCA2 act. HEK293 GAL4-VP16 pG5luc reporter, luciferase luminescence; scaled: DMSO wells 0%, SAHA wells 100%. activation, % at 9.1 µM. actives 41% (n = 3,500). AID 686939;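 active means activation above the solvent-only control well mean plus 3 SD, averaged across control plates, cut at about 5.2% in these data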
Large screens that a line does not name were inactive (follow-up assays come after a bar, where shown). Shown are actives, neighbours in structure and some others; about 2.2% of the full set was active somewhere.

Cc1ccc2nc(-c3ccc(NC(=S)NC(=O)C(C)C)cc3)sc2c1	none
O=C(N[C@@H](Cc1cccnc1)C(=O)N1CCC[C@H]1C(=O)NCCc1ccccc1Cl)c1ccccc1	none (no result: Hsp70 act, GAA850 FXN act, HIF act)
CCOC(=O)[C@@]12CCCC=C1N(CCc1ccc(Cl)cc1)C(=O)[C@H]2CC(=O)NCc1ccccc1	none (no result: GalR3 antagonist, Hsp70 act, GAA850 FXN act, HIF act)
COc1ccc(/C=C2/CCc3ccccc3C2=O)cc1CN1CCOCC1	SMARCA2 act 8.0 | SMARCA2 act conf inactive | GAL4-VP16 Luc inactive
COC(=O)N(NC(=O)C(O)(CCC(C)C)CCC(C)C)c1ccccc1	none
CC(C)(C)N1NC(=O)Nc2ccccc2C1=O	SMARCA2 act 9.6 | SMARCA2 act conf inactive | GAL4-VP16 Luc inactive
CCCCCN1CCCCC(NC(=O)CSc2ccccc2)C1=O (stereo not given)	none (no result: GalR3 antagonist, Hsp70 act, GAA850 FXN act, HIF act)
Cc1ccccc1NC(=O)c1sc(NC(=O)C2CC2)nc1C	SMARCA2 act 8.4 (no result: Hsp70 act) | SMARCA2 act conf inactive | GAL4-VP16 Luc inactive
CC(C)(C)OC(=O)COc1ccc(/C=N/NC(=O)CN2CCCCC2)cc1	SMARCA2 act 14.0 (no result: Hsp70 act) | SMARCA2 act conf inactive | GAL4-VP16 Luc 5.3
COC(=O)C[C@@H]1CC[C@H]2[C@@H](COc3ccc(NS(=O)(=O)c4ccccc4F)cc3C(=O)N2C)O1	none (no result: GalR3 antagonist, Hsp70 act, GAA850 FXN act, HIF act)
CCOC(=O)c1ccc(N2C(=O)C(O)=C(C(C)=O)C2c2ccccc2)cc1 (stereo not given)	none
Cc1ccc(-n2c(SCC(=O)NN=Cc3c[nH]c4ccccc34)nnc2-c2ccccc2)cc1	none (no result: GalR3 antagonist, Hsp70 act, GAA850 FXN act, HIF act)
CCCCn1ccnc1C(=O)c1cc(S(=O)(=O)N2CCOCC2)ccc1C	none
COc1ccc(OCc2cc(C(=O)NC(C)c3csc(C)n3)no2)c(Cl)c1 (stereo not given)	SMARCA2 act 9.8 (no result: Hsp70 act) | SMARCA2 act conf inactive | GAL4-VP16 Luc 6.0
O=C(NC1CC1)C1CCN(c2ncccn2)CC1	SMARCA2 act 9.2 (no result: Hsp70 act) | SMARCA2 act conf inactive | GAL4-VP16 Luc inactive
CCOC(=O)[C@]12CCCC3=C1N(CCC3)C(=O)[C@@H](CC(=O)NCCC(C)C)C2	none (no result: GalR3 antagonist, Hsp70 act, GAA850 FXN act, HIF act)
COc1ccc2c(c1)C1(Nc3ccccc3-c3nc4ccccc4n31)C(=O)N2 (stereo not given)	none
Cc1csc(NC(=O)c2ccc(COc3ccccc3F)o2)n1	none (no result: GalR3 antagonist, Hsp70 act, GAA850 FXN act, HIF act)
CC1CCN(C(=O)/C(=C\c2ccco2)NC(=O)c2ccccc2)CC1	none (no result: Hsp70 act)
COc1nc(N)nc(N2CCOCC2)n1	none
O=C(CSc1nnc(COc2ccccc2)n1-c1ccc(Cl)cc1)Nc1ccc2c(c1)OCCO2	none (no result: GalR3 antagonist, Hsp70 act, GAA850 FXN act, HIF act)
O=C(COC(=O)c1cnccn1)Nc1ccccc1-c1ccccc1	none (no result: Hsp70 act, HIF act)
CCOC(=O)C1=C(C)N=c2s/c(=C3\C(=O)Nc4ccccc43)c(=O)n2C1c1ccc2c(c1)OCO2 (stereo not given)	SMARCA2 act 11.1 | SMARCA2 act conf inactive | GAL4-VP16 Luc inactive
Cc1nc2ccccc2c2c1C(=O)N(c1cccc(C(=O)O)c1)C2=O	none
Cc1nc(NC(=O)C2CC2)sc1C(=O)Nc1ccccc1	none (no result: Hsp70 act)
O=C(CC1C=CCC1)OCCN1CCN(C2CN(Cc3cn(Cc4ccccc4Cl)nn3)S(=O)(=O)C2)CC1 (stereo not given)	none (no result: GalR3 antagonist, Hsp70 act, GAA850 FXN act, HIF act)
O=C(CN1CCN(Cc2ccccc2)CC1)Nc1ccc(N2CCOCC2)cc1	none
S=c1[nH]nc(-c2cc(-c3ccccc3)n[nH]2)n1/N=C/c1ccccc1	none (no result: Hsp70 act)
Cc1ccc(NC(=O)CSc2nc3ccccc3c(=O)n2CCCN2CCCCC2)cc1C	SMARCA2 act 13 | SMARCA2 act conf inactive | GAL4-VP16 Luc inactive
Cn1cc(Br)c(C(=O)Nc2sc3c(c2C(N)=O)CCC3)n1	SMARCA2 act 8.7 | SMARCA2 act conf inactive | GAL4-VP16 Luc 6.7
COc1ccc(C2C(C(=O)N3CCC(C)CC3)CC(=O)N2c2ccc(OC)cc2)cc1 (stereo not given)	none (no result: GalR3 antagonist, Hsp70 act, GAA850 FXN act, HIF act)
CCCCNC(=O)NS(=O)(=O)c1ccc(NC(=O)CSc2nnc(-c3cccs3)n2-c2ccc(OC)cc2)cc1	none (no result: GalR3 antagonist, Hsp70 act, GAA850 FXN act, HIF act)
C=CCN(CC=C)c1cnn(-c2nc3ccccc3[nH]2)c(=O)c1Cl	none
O=C(NC1CCC1)c1ccc(C#CC2CC2)c[n+]1[O-]	SMARCA2 act 15 (no result: GalR3 antagonist, Hsp70 act, GAA850 FXN act, HIF act) | SMARCA2 act conf 11 | GAL4-VP16 Luc 5.2
COc1ccc(/C=N\NC(=O)C2CCCC2)cc1Br	SMARCA2 act 9.0 (no result: Hsp70 act) | SMARCA2 act conf inactive | GAL4-VP16 Luc inactive
FC(F)(F)c1ccccc1Cc1c(-c2cccc(Cl)c2)nc2c3ccccc3ccn12	SMARCA2 act 8.2 (no result: Hsp70 act, GAA850 FXN act, HIF act) | SMARCA2 act conf inactive | GAL4-VP16 Luc inactive
O=C1NC(=S)S/C1=C\C=C\c1ccc([N+](=O)[O-])o1	SMARCA2 act 24 (no result: Hsp70 act, HIF act) | SMARCA2 act conf inactive | GAL4-VP16 Luc inactive
Cc1cccc2nc(CSc3ccc(Cl)cc3)cn12	SMARCA2 act 10 | SMARCA2 act conf inactive | GAL4-VP16 Luc inactive
CC(C)C[C@H](NC(=O)C1CC1)C(=O)N1CCC[C@H]1C(=O)NCc1ccccc1	none (no result: Hsp70 act, GAA850 FXN act, HIF act)
COc1ccc(/C=N/Nc2ccc(C(=O)O)cc2)cc1OC	SMARCA2 act 9.1 (no result: Hsp70 act) | SMARCA2 act conf inactive | GAL4-VP16 Luc 13
O=c1c(=NNc2ccccc2Cl)c(=O)c2ccccc12	SMARCA2 act 8.4 (no result: HIF act) | SMARCA2 act conf inactive | GAL4-VP16 Luc inactive
Cc1ccc(C)c(NC(=S)c2ccc3ccccc3n2)c1	SMARCA2 act 8.5 | SMARCA2 act conf inactive | GAL4-VP16 Luc 10
CCCOc1ccc(C(=O)N2CCC(Oc3cccnc3)CC2)cc1	none (no result: GalR3 antagonist, Hsp70 act, GAA850 FXN act, HIF act)
CCn1ncc(C2=NOC(C(=O)Nc3ccc(C)cc3)C2)c1C (stereo not given)	none
O=C(CCOc1ccccc1)Nc1ccc(Br)cc1	SMARCA2 act 11 (no result: Hsp70 act) | SMARCA2 act conf inactive | GAL4-VP16 Luc 5.3
COc1cccc(C(=O)Nc2ccc(NC(=O)C(C)C)nc2)c1	SMARCA2 act 8.5 | SMARCA2 act conf inactive | GAL4-VP16 Luc inactive
CC(=O)N[C@H]1C[C@@H]2O[C@H](CO)CC[C@@H]2O[C@@H]1CCc1ccc(-c2ccc(F)cc2)cc1	none (no result: GalR3 antagonist, Hsp70 act, GAA850 FXN act, HIF act)
O=C(CCNC(=O)c1ccccc1)NCc1ccccc1F	SMARCA2 act 9.4 (no result: Hsp70 act, HIF act) | SMARCA2 act conf inactive | GAL4-VP16 Luc inactive
Cc1nc(-c2ccccc2)nc2[nH]c(=O)n(-c3ccccc3)c(=O)c12	SMARCA2 act 11 | SMARCA2 act conf inactive | GAL4-VP16 Luc 6.3
COC(=O)Cc1nnn2c1[C@H](C)[C@@H](OC)c1ccc(C(F)(F)F)cc1-2	SMARCA2 act 11 (no result: Hsp70 act, GAA850 FXN act, HIF act) | SMARCA2 act conf inactive | GAL4-VP16 Luc inactive
CSc1ccc(CCNC(=O)c2nn(C)c3c2CS(=O)(=O)c2ccccc2-3)cc1	none (no result: Hsp70 act)
COc1ccc(NC(=O)c2sc3nc(C)cc(C)c3c2N)cc1	none (no result: Hsp70 act)
COC(=O)c1cc2c(c3c4cc(F)ccc4n(S(=O)(=O)c4cccc(C)c4)c13)C(=O)N(c1ccc(OC)cc1)C2	none (no result: Hsp70 act, GAA850 FXN act, HIF act)
